The record followed here is PubChem BioAssay (NCI).

The panel holds about 83,000 compounds, 20% with a hit somewhere; the sample as a whole holds those more often.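 Plates (96-well) were seeded with cells, treated with compound at one concentration, and incubated for 48 hours before percent growth was determined.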 Calls of active or inactive are those of the source. How the source made its calls: active means growth percent below 10; inactive means the rest.

The first assay relates to CCRF-CEM leukemia. Nature of the assay: NCI-60 one-dose screen, 48 h (100 = growth as untreated, 0 = no growth, -100 = all killed). As to conditions: 10 µM.
With `Nc1nccc(Nc2ccccc2)n1`, the growth is 89.8% (inactive). With `Oc1[nH]c2cc(Cl)ccc2c1/C=c1/ccc2c(c1)N=C(c1cc(F)cc(F)c1)N=2`, the growth is 9.33% (active). For `c1ccc2c(c1)oc1c3cccnc3ccc21`, the growth is 111% (inactive). Take `COc1ccc2c(c1)sc1nc(-c3ccccc3)c(-c3ccsc3)n12`: the growth was 23.2% (inactive). Turning to `CSc1cc(SC)ncn1`, the growth is 94% (inactive). As for `COc1ccc2c(c1)sc1nc(-c3ccccc3)c(-c3ccc(O)c(OC)c3)n12`, the growth is 78.1% (inactive). On to `CCCCCCCCCCCCCC[n+]1ccc(C(N)=O)cc1`, for which the growth was 2.78% (active). Take `CN1c2ccccc2[C@]2(Cc3ccccc3)Cc3ccccc3N[C@H]12`: the growth was 92.2% (inactive).

Take `CCN(CC)CCSCCCNc1c2ccc(Cl)cc2nc2ccc(OC)cc12`: the growth was -20.4% (active). With `CC(=O)c1cc(Br)ccc1O`, the growth was 103% (inactive).

Regarding `COc1ccc(-c2nc3sccn3c2-c2nc3c([nH]2)C(=O)c2ccccc2C3=O)cc1`, the growth was 79.9% (inactive). On to `N=C1c2nc3n(c2C(=O)c2nc4n(c21)CCCC4)CCCC3`, for which the growth was 92.9% (inactive). On the same count and under the same terms, the figure for `COc1ccc(-c2nc3ccccn3c2-c2nnc(-c3cc(OC)c(OC)c(OC)c3)o2)cc1` is 88.4% (inactive); for `CCN(CC)CCOc1nc2ccc(OC)cc2c2c1-c1ccc(OC)cc1C2=O` it is 5.22% (active).

For the molecule `CCCCCCCCN(CCCCCCCC)CCCCCCCCCN1CCCc2cc(OC)ccc21`, the growth is 85.8% (inactive). With `COc1ccc2c(c1)C(=O)c1c-2c(OCCN(C)C)nc2cc(OC)c(OC)cc12`, the growth was 28.2% (inactive). On the same count and under the same terms, next, `COc1ccc(/C(=C2\O[C@@H]([C@H]3COC(C)(C)O3)[C@H]3OC(C)(C)O[C@@H]23)c2cc(OC)c(OC)c(OC)c2)cc1O`: 47.9% (inactive). Consider `Nc1ccn(C2CC(O)C(CO)O2)c(=O)n1` (centres undefined), for which the growth was 116% (inactive). On the same count and under the same terms, the figure for `CC(C)=CCc1ccc(O)c(=O)cc1C(C)C` is 9.68% (active).

A further assay concerns MOLT-4 leukemia. The assay is described as above. As to conditions: 10 µM.
With `C=C(C(=O)c1ccccc1)C(NC(C)(C)C)c1ccccc1` (centres undefined), the growth is 4.36% (active). As to `N=c1c2c(-c3ccccc3)c(-c3ccccc3)n(Cc3ccccc3)c2ncn1CCCO`, the growth was -10.9% (active). As for `COc1cc(/C=C2\Oc3cc(OCC(=O)c4ccccc4)ccc3C2=O)cc(OC)c1OC`, the growth is 91% (inactive). `O=C(Nc1nc2ccc(F)cc2s1)c1cc(-c2ccc(F)cc2)n2nc(-c3ccccc3)cc2n1`: the growth is 99.7% (inactive). For `CCN1CCC2(CC1)OC(c1ccccc1)C(c1ccccc1)O2` (centres undefined), the growth was 96.5% (inactive).

Consider `O=C(O)c1ccc(Cl)cc1Nc1ccc(F)cc1`, for which the growth was 56.8% (inactive). On the same count and under the same terms, next, `CCCCCC(=O)c1ccc(OCCCN2CCN(C(=O)OCC)CC2)cc1`: 78.6% (inactive). In the case of `COc1ccc(-c2nnc(-c3c(-c4ccccc4)nc4ncccn34)o2)cc1OC`, the growth was 93.1% (inactive). Still for that read-out and setting: next, `COc1ccc2nc3cc(Cl)ccc3c(NCCNCC(C)O)c2c1` (centres undefined): 11.7% (inactive); `CC(C)(C)NC/C(=C\c1ccccc1)C(=O)c1ccccc1`: 10.3% (inactive); `COc1ccc(-c2ccc3cc(C(=O)Nc4ccc(O)c(C(=O)/C=C/c5cc(OC)c(OC)c(OC)c5)c4)ccc3c2)cc1`: 69.6% (inactive). Turning to `CCCCN(CCCC)c1cc(C(=O)CCCCCN)c2ccccc2n1`, the growth is -61.5% (active). Consider `COc1ccc(NC(=O)Cc2nc3nc4sc(C)c(C)c4c(=O)n3[nH]2)cc1`, for which the growth was 99.4% (inactive). `COc1cc(-c2nc(-c3nnc(-c4ccc(F)c(Cl)c4)o3)c3ccccn23)cc(OC)c1OC`: the growth was 67% (inactive). In the case of `NC(=O)SCC(=O)Nc1ccc(S(N)(=O)=O)cc1`, the growth is 113% (inactive). With `Nc1nccc(Nc2ccccc2)n1`, the growth was 96.3% (inactive). Still for that read-out and setting: the figure for `Oc1[nH]c2cc(Cl)ccc2c1/C=c1/ccc2c(c1)N=C(c1cc(F)cc(F)c1)N=2` is 8.56% (active); for `c1ccc2c(c1)oc1c3cccnc3ccc21` it is 61.4% (inactive). For `COc1ccc2c(c1)sc1nc(-c3ccccc3)c(-c3ccsc3)n12`, the growth is 36.4% (inactive). On the same count and under the same terms, the figure for `CSc1cc(SC)ncn1` is 105% (inactive); for `COc1ccc2c(c1)sc1nc(-c3ccccc3)c(-c3ccc(O)c(OC)c3)n12` it is 71.2% (inactive); for `CCCCCCCCCCCCCC[n+]1ccc(C(N)=O)cc1` it is -34.8% (active). Same read-out and setting: the figure for `CN1c2ccccc2[C@]2(Cc3ccccc3)Cc3ccccc3N[C@H]12` is 90.2% (inactive); for `CCN(CC)CCSCCCNc1c2ccc(Cl)cc2nc2ccc(OC)cc12` it is -19.9% (active).

In the case of `CC(=O)c1cc(Br)ccc1O`, the growth was 101% (inactive).
